Source: PubChem BioAssay (NCI)
This is part of a sample that, as a whole, favours compounds with a hit. Of some 83,000 tested, about 20% had one in any assay.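 Single-dose data. Exposure time 48 hours. Values below 10 considered active.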 Calls of active or inactive are those of the source.

System: SW-620 colon
Assay: NCI-60 one-dose screen, 48 h (100 = growth as untreated, 0 = no growth, -100 = all killed)
Settings: 10 µM unless noted

Row | SMILES | growth
1 | C1=CN2CC(c3ccccc3)=NNC2c2ccccc21 (stereo not given) | 96.7% (inactive)
2 | NC(=O)CCC(C(=O)O)N1C(=O)c2ccc(O)cc2C1=O (stereo not given) | 111% (inactive)
3 | Clc1ccc(Sc2cnc(-c3ccccc3)o2)cc1 | 105% (inactive)
4 | OCc1cccc(-c2ccc3ncc(-c4nc(NC5CC5)ncc4F)n3c2)c1 | 0.326% (active)
5 | CO/N=C(/C)c1ccc(NC(=O)CSc2nnc(-c3ccncc3)n2-c2ccccc2)cc1 | 84.2% (inactive)
6 | Cc1ccc(C2=Nc3c(N)ncnc3NC(c3ccc4c(c3)OCO4)C2)cc1 (stereo not given) | 18.3% (inactive)
7 | COc1cc2oc(-c3cccc(NC(=O)c4cccc(Br)c4)c3)cc(=O)c2c(OC)c1OC | 65.1% (inactive)
8 | COC(=O)c1cc(-c2ccccc2)[nH]c1N/N=C/c1c(Cl)cccc1Cl | 13.3% (inactive)
9 | CN(C)CCCn1c2c(c3ncccc3c1=O)C(=O)c1ccccc1-2 | 24% (inactive)
10 | Cc1nnc(-n2c(O)cc(=O)n(-c3ccccc3)c2=S)nc1/C=C/c1ccc(N(C)C)cc1 | 67.2% (inactive)
11 | COc1ccc2c(c1)[n+]([O-])c(C(=O)/C=C/C=C(\Cl)c1cc(OC)c(OC)c(OC)c1)c(C)[n+]2[O-] | 103% (inactive)
12 | O=S(=O)(Nc1ccc(Cl)cc1)c1ccc(-c2cnc(C3CC3)o2)cc1 | 17.4% (inactive)
13 | O=C1/C(=C/c2ccc(Cl)cc2)COc2ccc(O)c(O)c21 | -9.64% (active)
14 | COc1ccc(-c2nc3c(c(-c4ccccc4)nn3-c3ccccc3)c(-c3ccc(N4CCOCC4)cc3)c2C#N)cc1 | 90.4% (inactive)
15 | N#Cc1c(NC(=O)c2ccccc2)sc2c1CCC(=O)C2 | 11.6% (inactive)
16 | COc1cc(-c2nc3cc(Cl)c(Cl)cc3[nH]2)ccc1OCC(=O)N=Nc1c(O)[nH]c2ccc([N+](=O)[O-])cc12 | 82.7% (inactive)
17 | COc1ccc(N2CCC(=O)NC2=S)cc1 | 96.8% (inactive)
18 | CCOC(=O)c1nc(Nc2ccc(NC(=O)Nc3ccc(F)cc3)cc2)c2ccccc2n1 | 96.9% (inactive)
19 | CCOC(=O)C1=C(NC)OCC1=O | 100% (inactive)
20 | COc1cc(OC)c2sc(-c3ccc(-n4cncc4-c4ccc(OC)c(OC)c4)cc3)nc2c1 | 55.7% (inactive)

Row | SMILES | growth
21 | COCCNC(=O)c1ccc(-c2nc3ccc4[nH]ncc4c3c3c2CCCC3)cc1 | 11% (inactive)
22 | Oc1c(Cl)cc(Cl)c2ccc(Cn3cc(-c4cc(F)cc(F)c4)nn3)nc12 | 4.81% (active)
23 | Cc1ccc2c(n1)C(=O)c1[nH]c3ccccc3c1C2=O | 48.3% (inactive)
24 | C=CCc1c2c(c(OC)c3ccoc13)C(=O)/C(=C/c1ccccc1OC)O2 | 47.2% (inactive)
25 | O=C(/C=C/c1cn(-c2ccccc2)nc1-c1ccc([N+](=O)[O-])cc1)c1ccc(Cl)cc1 | -27.6% (active)
26 | CCN1CCN(Cc2cn(CC(=O)Nc3ccc4c(ccn4Cc4ccccc4)c3)nn2)CC1 | 99.3% (inactive)
27 | C=C(CNCCc1ccc(O)cc1)[C@@H]1CC[C@]2(CO)CC[C@]3(C)[C@H](CC[C@@H]4[C@@]5(C)CCC(NCCO)C(C)(C)[C@@H]5CC[C@]43C)[C@@H]12 (stereo not given in full) | -82.4% (active)
28 | CC(C)(C)[Si](C)(C)O[C@H]1C(=O)C=CN2CC=C[C@@H]12 | 104% [100 µM] (inactive)
29 | CN(C)CC(=O)Nc1ccc2ncnc(Nc3ccc(Oc4cccc(C(F)(F)F)c4)c(Cl)c3)c2c1 | 64.6% (inactive)
30 | O=[N+]([O-])C1C(c2ccccc2)C12c1ccccc1-c1ccccc12 (stereo not given) | 3.12% (active)
31 | Cc1cccc(N2CCN(CC(O)COc3ccc(Cl)cc3)CC2)c1 (stereo not given) | 103% (inactive)
32 | O=CC1(C2(C=O)c3ccccc3-c3ccccc32)c2ccccc2-c2ccccc21 | -29.2% (active)
33 | Cc1nc(N2CCOCC2)sc1S(N)(=O)=O | 91.5% (inactive)
34 | CCCCN[C@H]1CC[C@@]2(C)[C@@H](CC[C@@]3(C)[C@H]2[C@H](O)C[C@H]2/C(=C(\CCC=C(C)C)C(=O)OC)[C@@H](OC(C)=O)C[C@@]23C)[C@@H]1C | 95.9% (inactive)
35 | O=C(/C=C/c1ccccc1)c1cccc(OCCCOc2cccc(C(=O)/C=C/c3ccccc3)c2)c1 | 54.2% (inactive)
36 | OCCOCCN(Cc1ccccn1)Cc1cc(I)cc(I)c1O | 95.5% (inactive)
37 | O=Nc1c(-c2c(O)[nH]c3ncccc23)[nH]c2ccccc12 | 62.8% (inactive)
38 | O=Cc1ccc([N+](=O)[O-])s1 | 62.5% (inactive)
39 | COc1ccc(Cc2cc(-c3ccccc3)nn(Cc3ccccc3)c2=O)cc1OC | 41% (inactive)
40 | O=C1Nc2ccccc2/C1=C\c1nc(-c2ccccc2)n2ccccc12 | 103% (inactive)

System: MCF7 breast
Assay: as above
Settings: 10 µM unless noted

Row | SMILES | growth
41 | C1=CN2CC(c3ccccc3)=NNC2c2ccccc21 (stereo not given) | 67.3% (inactive)
42 | NC(=O)CCC(C(=O)O)N1C(=O)c2ccc(O)cc2C1=O (stereo not given) | 105% (inactive)
43 | Clc1ccc(Sc2cnc(-c3ccccc3)o2)cc1 | 96.1% (inactive)
44 | OCc1cccc(-c2ccc3ncc(-c4nc(NC5CC5)ncc4F)n3c2)c1 | -19.3% (active)
45 | CO/N=C(/C)c1ccc(NC(=O)CSc2nnc(-c3ccncc3)n2-c2ccccc2)cc1 | 42% (inactive)
46 | Cc1ccc(C2=Nc3c(N)ncnc3NC(c3ccc4c(c3)OCO4)C2)cc1 (stereo not given) | 25.9% (inactive)
47 | COc1cc2oc(-c3cccc(NC(=O)c4cccc(Br)c4)c3)cc(=O)c2c(OC)c1OC | 54.8% (inactive)
48 | COC(=O)c1cc(-c2ccccc2)[nH]c1N/N=C/c1c(Cl)cccc1Cl | -38.2% (active)
49 | CN(C)CCCn1c2c(c3ncccc3c1=O)C(=O)c1ccccc1-2 | 11.8% (inactive)
50 | Cc1nnc(-n2c(O)cc(=O)n(-c3ccccc3)c2=S)nc1/C=C/c1ccc(N(C)C)cc1 | 21.6% (inactive)
51 | COc1ccc2c(c1)[n+]([O-])c(C(=O)/C=C/C=C(\Cl)c1cc(OC)c(OC)c(OC)c1)c(C)[n+]2[O-] | 83.4% (inactive)
52 | O=S(=O)(Nc1ccc(Cl)cc1)c1ccc(-c2cnc(C3CC3)o2)cc1 | 18.7% (inactive)
53 | O=C1/C(=C/c2ccc(Cl)cc2)COc2ccc(O)c(O)c21 | 9.76% (active)
54 | COc1ccc(-c2nc3c(c(-c4ccccc4)nn3-c3ccccc3)c(-c3ccc(N4CCOCC4)cc3)c2C#N)cc1 | 84.6% (inactive)
55 | N#Cc1c(NC(=O)c2ccccc2)sc2c1CCC(=O)C2 | 4.73% (active)
56 | COc1cc(-c2nc3cc(Cl)c(Cl)cc3[nH]2)ccc1OCC(=O)N=Nc1c(O)[nH]c2ccc([N+](=O)[O-])cc12 | 74% (inactive)
57 | COc1ccc(N2CCC(=O)NC2=S)cc1 | 95.2% (inactive)
58 | CCOC(=O)c1nc(Nc2ccc(NC(=O)Nc3ccc(F)cc3)cc2)c2ccccc2n1 | 96.5% (inactive)
59 | CCOC(=O)C1=C(NC)OCC1=O | 103% (inactive)
60 | COc1cc(OC)c2sc(-c3ccc(-n4cncc4-c4ccc(OC)c(OC)c4)cc3)nc2c1 | 44.5% (inactive)

Row | SMILES | growth
61 | COCCNC(=O)c1ccc(-c2nc3ccc4[nH]ncc4c3c3c2CCCC3)cc1 | 35.9% (inactive)
62 | Oc1c(Cl)cc(Cl)c2ccc(Cn3cc(-c4cc(F)cc(F)c4)nn3)nc12 | 34.4% (inactive)
63 | Cc1ccc2c(n1)C(=O)c1[nH]c3ccccc3c1C2=O | 31.2% (inactive)
64 | C=CCc1c2c(c(OC)c3ccoc13)C(=O)/C(=C/c1ccccc1OC)O2 | 32.6% (inactive)
65 | O=C(/C=C/c1cn(-c2ccccc2)nc1-c1ccc([N+](=O)[O-])cc1)c1ccc(Cl)cc1 | 25.4% (inactive)
66 | CCN1CCN(Cc2cn(CC(=O)Nc3ccc4c(ccn4Cc4ccccc4)c3)nn2)CC1 | 99.5% (inactive)
67 | C=C(CNCCc1ccc(O)cc1)[C@@H]1CC[C@]2(CO)CC[C@]3(C)[C@H](CC[C@@H]4[C@@]5(C)CCC(NCCO)C(C)(C)[C@@H]5CC[C@]43C)[C@@H]12 (stereo not given in full) | -72.3% (active)
68 | CC(C)(C)[Si](C)(C)O[C@H]1C(=O)C=CN2CC=C[C@@H]12 | 96.5% [100 µM] (inactive)
69 | CN(C)CC(=O)Nc1ccc2ncnc(Nc3ccc(Oc4cccc(C(F)(F)F)c4)c(Cl)c3)c2c1 | 41.6% (inactive)
70 | O=[N+]([O-])C1C(c2ccccc2)C12c1ccccc1-c1ccccc12 (stereo not given) | 9.88% (active)
71 | Cc1cccc(N2CCN(CC(O)COc3ccc(Cl)cc3)CC2)c1 (stereo not given) | 121% (inactive)
72 | O=CC1(C2(C=O)c3ccccc3-c3ccccc32)c2ccccc2-c2ccccc21 | -52.4% (active)
73 | Cc1nc(N2CCOCC2)sc1S(N)(=O)=O | 93.5% (inactive)
74 | CCCCN[C@H]1CC[C@@]2(C)[C@@H](CC[C@@]3(C)[C@H]2[C@H](O)C[C@H]2/C(=C(\CCC=C(C)C)C(=O)OC)[C@@H](OC(C)=O)C[C@@]23C)[C@@H]1C | 90.8% (inactive)
75 | O=C(/C=C/c1ccccc1)c1cccc(OCCCOc2cccc(C(=O)/C=C/c3ccccc3)c2)c1 | 11.3% (inactive)
76 | OCCOCCN(Cc1ccccn1)Cc1cc(I)cc(I)c1O | 76% (inactive)
77 | O=Nc1c(-c2c(O)[nH]c3ncccc23)[nH]c2ccccc12 | 67.8% (inactive)
78 | O=Cc1ccc([N+](=O)[O-])s1 | 47% (inactive)
79 | COc1ccc(Cc2cc(-c3ccccc3)nn(Cc3ccccc3)c2=O)cc1OC | 19.9% (inactive)
80 | O=C1Nc2ccccc2/C1=C\c1nc(-c2ccccc2)n2ccccc12 | 52.9% (inactive)
